Source: PubChem (National Center for Advancing Translational Sciences (NCATS))
Most compounds without a hit are left out; they make up all but 10% or so of the library.
VP16 counter: counter-screen for ROR gamma inhibitors: Gal4-VP16 reporter | Potency, µM (doses to about 53.6 µM), for inactives: at the top dose activity, negative = inhibition, hits mostly inhibitors | Drosophila S2 Gal4-VP16 UAS-luciferase, luminescence, 20 h | 310,000 compounds, 3.5% hits;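 further: Gal4-VP16 expression switched on by copper sulfate through the metallothionein promoter; on the % scale 0 is the no-effect control and ±100 the full control effect; nearly all actives have a fitted effect of over 50% in size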
RORgamma inh: ROR gamma (mouse) transcription inhibition | P51450 | Drosophila S2 Gal4-RORgamma UAS-luciferase reporter, 20 h | Potency, µM (series often up to 53.6 µM), for the others: at the top dose activity change, negative = inhibition, hits mostly inhibitors | 310,000 compounds, 5.4% hits; further: on the % scale 0 is the no-effect control and ±100 the full control effect; nearly all actives have a fitted effect of over 60% in size
Target sequence (P51450 whole entry, looked up, the tested form may be a part): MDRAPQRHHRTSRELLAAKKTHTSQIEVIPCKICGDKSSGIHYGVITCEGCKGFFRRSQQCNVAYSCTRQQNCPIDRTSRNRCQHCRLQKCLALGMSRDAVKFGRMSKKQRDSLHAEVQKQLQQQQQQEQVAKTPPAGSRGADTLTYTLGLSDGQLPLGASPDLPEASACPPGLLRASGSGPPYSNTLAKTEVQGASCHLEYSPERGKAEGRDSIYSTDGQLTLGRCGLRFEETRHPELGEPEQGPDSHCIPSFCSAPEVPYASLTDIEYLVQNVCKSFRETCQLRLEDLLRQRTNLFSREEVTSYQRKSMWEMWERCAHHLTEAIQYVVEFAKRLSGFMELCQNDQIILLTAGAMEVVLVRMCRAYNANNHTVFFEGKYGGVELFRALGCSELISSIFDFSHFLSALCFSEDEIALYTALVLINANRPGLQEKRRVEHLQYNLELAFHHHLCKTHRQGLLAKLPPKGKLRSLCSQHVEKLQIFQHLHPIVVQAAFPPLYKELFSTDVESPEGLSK
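Luciferase reporter read in Schneider cells carrying Gal4-RORγ (mouse) and UAS-Photinus luciferase; cells given compound 1 h before 700 uM copper sulfate induction, then incubated 20 h at ambient temperature.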
ELG1 repair inh: blocks ELG1-dependent DNA repair in HEK293T cells; HEK293T ELG1-luciferase reporter, luminescence, 16 h; DNA damage induced by 5-fluorouridine; Potency, µM (highest dose often 46.1 µM), without a hit: at the top dose activity change, negative = inhibition, hits mostly inhibitors; 330,000 compounds, 2.3% hits; further: on the % scale 0 is the no-effect control and ±100 the full control effect; nearly all actives have a fitted effect of over 55% in size
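5-Fluorouridine DNA damage + compound/DMSO, 2,000 cells/well, 16 h, 37 °C/5% CO2. ONE-Glo, 30 min RT, luminescence. Readout = decrease in reporter signal.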
SW480 rerep: induces DNA re-replication in SW480 colon adenocarcinoma cells; SW480 DNA re-replication, Hoechst DNA content imaging, 48 h; Potency, µM (top dose mostly 46.1 µM), for the others: at the highest dose re-replication activation, hits mostly activators; 340,000 compounds, 1.8% hits; further: % of control where 0% means no effect; nearly all actives have a fitted effect of over 55% in size
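Image-based read-out: total Hoechst fluorescence of nuclei (405 nm excitation, 500-530 nm emission), with hits raising the fraction of high-intensity nuclei. SW480 colon cells incubated 48 hr with compounds at 37 C.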
MCF10A rereplic: inducers of DNA re-replication in MCF 10A breast cells | MCF 10A DNA re-replication, Hoechst nuclear intensity, 48 h | Potency, µM (top dose mostly 46.1 µM), without a hit: top-dose activity, positive = re-replication, usual class: activators | 350,000 compounds, 2.9% hits | AID 624296; further: % of control where 0% means no effect; nearly all actives have a fitted effect of over 50% in size
* hit, by the source's call; ? = inconclusive; . = no result given; [ ] = dose if it differs, or a comment. The call rests on the fitted dose curve; in most records, active means well fitted curve in the direction sought with a large enough effect; inconclusive means small, poorly fitted or top-dose-only effect, or another doubt; inactive means no such curve, though single readings can be large; an effect the other way counts as inactive or inconclusive. Potency means the concentration at half of the fitted maximal effect.

SMILES | VP16 counter | RORgamma inh | ELG1 repair inh | SW480 rerep | MCF10A rereplic
CC(=O)OCCc1c2ccccc2c(CCCN(C)C)c2ccccc12 | . | . | . | ? | 18.4µM*
Cc1ccc(OCCCCn2ccnc2)c(Cl)c1 | ? | 11.2µM* | ? | 0.4% | 1.8%
CCOc1cc(NC(=S)Nc2ccccc2OC)c(OCC)cc1NC(=O)c1ccccc1C | 2.24µM* | 1.78µM* | -12.0% | 3.7% | 12.8%
CCOc1ccc(S(=O)(=O)NCCC(=O)OCC(=O)N2CC(=O)Nc3ccccc32)cc1 | 0.0% | 25.4% | 3.2% | -10.1% | -0.6%
O=C(CSc1nnc(Cc2cccs2)n1Cc1ccco1)Nc1cc(Cl)cc(Cl)c1 | -12.5% | 22.4% | ? | -1.2% | ?
NC(=S)NC1CC2CC1C1C=CCC21 (stereo unspecified) | -1.7% | 28.2µM* | 0.0% | -2.5% | -0.9%
COc1cccc(C2C([N+](=O)[O-])=C(N)Oc3cc(C)oc(=O)c32)c1 (stereo unspecified) | 3.8% | 9.0% | 20.4% | -3.0% | -4.6%
CCc1ccc(NC(=O)[C@H](Cc2c[nH]c3ccccc23)NC(=O)[C@@H]2Cc3ccccc3CN2)cc1 | -3.2% | ? | 7.5% | 16.4µM* | 18.4µM*
C=CCc1cccc(/C=N/NC(=O)CNc2ccccc2)c1O | ? | 1.58µM* | . | 13µM* | 13.3%
COc1cc(/C=C2/SC(=S)N(Cc3ccccc3)C2=O)ccc1O | -16.3% | ? | ? | ? | -18.0%
CCN(CC)C(=O)C(=O)c1cn(CC(=O)N2CCc3ccccc3C2)c2ccccc12 | 0.9% | 39.7% | -22.0% | -1.4% | -0.7%
COc1ccc(CCNc2ccc(N3C(=O)CC(C)C3=O)cc2[N+](=O)[O-])cc1 (stereo unspecified) | -12.7% | 15.4% | -28.9% | -0.9% | 0.7%
COC(=O)c1ccc(C(=O)OC)c(NC(=S)N2CCCC(C)C2)c1 (stereo unspecified) | 6.9% | 7.94µM* | 4.5% | ? | -91.1%
O=c1[nH]c2ccc(S(=O)(=O)N3CCN(c4ccc(F)cc4)CC3)cc2o1 | -7.6% | 21.2% | ? | 2.5% | -1.8%
CC1=C(C(=O)OCc2ccccc2)C(c2ccc3ccccc3c2)NC(=O)N1CCCC(=O)O (stereo unspecified) | -4.4% | 11.2µM* | -12.8% | -0.9% | -4.6%
CC1(C)Oc2ccc3ccc(=O)oc3c2/C(=C/NC2CCCCC2)C1=O | 3.6% | 4.8% | ? | ? | 14.6µM*
O=C(N/N=C\c1ccc[nH]1)c1cncc(Br)c1 | 5.62µM* | 2.82µM* | -2.0% | -5.1% | -3.9%
COc1cc(CNc2ccc(N3CCCCC3)cc2)ccc1OCC(=O)NC(C)(C)C | -12.8% | -15.1% | 9.2µM* | -0.3% | -1.7%
COc1ccnc(N2CCN(c3cccc(C(F)(F)F)c3)CC2)c1C#N | 1.9% | -14.7% | -8.8% | ? | 20.6µM*
Cc1ccc2nc(-c3ccncc3)cc(-c3ccccc3)c2c1 | -19.4% | ? | 20.0% | ? | ?
Cc1ccc(-c2cc3cccc[n+]3cc2-c2ccc(C)cc2)cc1 | 12.6µM* | ? | ? | -10.7% | ?
Cc1ccc(-c2c(C(=O)NNC(=S)NCC3CCCO3)csc2C)cc1 (stereo unspecified) | 2.9% | ? | -11.7% | -80.4% | 17.0%
Nc1nsc2ccccc12 | ? | 14.1µM* | -20.5% | ? | -30.3%
O=C(C=Cc1ccco1)c1cc(Cl)ccc1O | . | . | . | 16.5% | -2.5%
O=C(NCC(c1ccco1)N1CCOCC1)c1ccc(C(F)(F)F)cc1 (stereo unspecified) | . | . | 7.2% | -0.4% | 0.5%
SMILES | VP16 counter | RORgamma inh | ELG1 repair inh | SW480 rerep | MCF10A rereplic
C#CCSc1cc(C(F)(F)F)nc(-c2ccccn2)n1 | -6.3% | 10µM* | 27.1% | -133.7% | 7.0%
CCOc1cc(NC(=S)NC)c(OCC)cc1NC(=O)c1ccc(OC)cc1 | ? | 10µM* | 8.7% | -2.3% | 7.1%
N#Cc1cc(C(=O)c2ccccc2OCC(=O)Nc2ccccc2Cl)cn(C2CCCCC2)c1=O | -2.9% | ? | ? | 9.9% | 6.7%
O=C(COC(=O)Cc1n[nH]c(=O)c2ccccc12)Nc1c(Cl)cccc1C(F)(F)F | . | . | 0.1% | 0.3% | 2.8%
Cc1ccc(NC(=O)c2ccc(Cl)c(N3C(=O)C=CC3=O)c2)cc1 | 3.16µM* | 7.94µM* | 13.0% | 13µM* | 14.6µM*
CCNC(=S)NNc1nncc2ccccc12 | 3.16µM* | 0.501µM* | 13.9% | 16.7% | -5.2%
CCOC(=O)CSc1nnc(NC(=O)c2ccc3c(c2)OCO3)s1 | 15.8µM* | 11.2µM* | 12.8% | -0.1% | 1.5%
Cc1cccnc1NC(=O)C1CCN(S(=O)(=O)c2ccc3ccccc3c2)CC1 | . | . | 1.3% | 0.5% | 7.8%
CCC(C)n1c(S(=O)(=O)O)nc2ccccc21 (stereo unspecified) | 2.2% | 3.1% | 28.7% | 2.3% | -4.5%
CCN(CC)c1ccc(/C=N/Nc2ccc(C)cc2)c(O)c1 | -4.8% | 1.1% | ? | -7.0% | -4.1%
CCN1CCN(C(CC(C)C)c2nnnn2CS(=O)(=O)c2ccc(C)cc2)CC1 (stereo unspecified) | 0.6% | -31.4% | 7.7% | 1.8% | -0.6%
CS(=O)(=O)c1ccc2nc(NC(=O)c3ccco3)sc2c1 | ? | ? | ? | -8.0% | 1.3%
O=C(CCC(=O)N1CCOCC1)NCCc1ccc(F)cc1 | . | . | 13.1% | 4.4% | 8.3%
Cc1nonc1NC(=O)CSc1nc(CCC2CCCC2)nc2ccccc12 | -0.6% | -2.7% | 3.7% | -4.5% | 7.31µM*
O=C(NCC(=O)N1CCN(c2ncccn2)CC1)c1ccc(F)cc1 | . | . | 0.0% | -12.2% | 7.5%
Cc1cccc2sc(NC(=O)CNS(=O)(=O)c3ccc(Br)s3)nc12 | -26.5% | 11.2µM* | -4.1% | 2.3% | ?
CC(C)(C)c1ccccc1NC(=O)c1ccc(-n2cncn2)c([N+](=O)[O-])c1 | . | . | 1.4% | 13.0% | 4.4%
O=C(NC(=S)N1CCN(C2CCCCC2)CC1)c1ccccc1 | 3.16µM* | 0.891µM* | 5.3% | -3.0% | 2.2%
On1onc2c3cc(-c4ccccc4)nc3ccc21 | 10µM* | 7.94µM* | ? | 7.31µM* | 8.2µM*
CCOC(=O)O[C@]1(C(=O)OCCl)CC[C@@H]2[C@H]3CCC4=CC(=O)C=C[C@]4(C)[C@@H]3[C@@H](O)C[C@@]21C | -4.1% | -1.1%[10 µM] | . | -5.3% | -0.6%
Cc1c(C(=O)N2CCCCC2)c(S(=O)(=O)Nc2ccc(F)cc2F)c(C)n1C | -16.0% | -30.1% | 7.7% | 5.8% | 2.4%
O=C(O)CCSCC(=O)c1ccc2c(c1)OCCO2 | 3.55µM* | 2µM* | ? | ? | ?
CCn1c(Cn2nnc(-c3ccccc3)n2)nnc1SCC(=O)Nc1cccc(C(C)=O)c1 | -0.9% | 0.8% | ? | ? | 20.6µM*
COc1ccco1 | 3.6% | 3.9% | . | . | .
